{"source": "paper PMC6925144", "about": "“A prospective compound screening contest identified broader inhibitors for Sirtuin 1” (Scientific Reports, 2019)", "note": "Over roughly 3,200 compounds, “TSA(with NAD+) / Primary screening (TSA) / delta Tm (K)” has its median near -0.04; the highest 2% begin near 0.37. This is one part of a sample in which the highest values are shown more often than they occur."}
{"biological_target": "NAD-dependent deacetylase Sirtuin 1 (human, UniProt Q96EB6)", "sequence (Q96EB6 2-747 limits assumed)": "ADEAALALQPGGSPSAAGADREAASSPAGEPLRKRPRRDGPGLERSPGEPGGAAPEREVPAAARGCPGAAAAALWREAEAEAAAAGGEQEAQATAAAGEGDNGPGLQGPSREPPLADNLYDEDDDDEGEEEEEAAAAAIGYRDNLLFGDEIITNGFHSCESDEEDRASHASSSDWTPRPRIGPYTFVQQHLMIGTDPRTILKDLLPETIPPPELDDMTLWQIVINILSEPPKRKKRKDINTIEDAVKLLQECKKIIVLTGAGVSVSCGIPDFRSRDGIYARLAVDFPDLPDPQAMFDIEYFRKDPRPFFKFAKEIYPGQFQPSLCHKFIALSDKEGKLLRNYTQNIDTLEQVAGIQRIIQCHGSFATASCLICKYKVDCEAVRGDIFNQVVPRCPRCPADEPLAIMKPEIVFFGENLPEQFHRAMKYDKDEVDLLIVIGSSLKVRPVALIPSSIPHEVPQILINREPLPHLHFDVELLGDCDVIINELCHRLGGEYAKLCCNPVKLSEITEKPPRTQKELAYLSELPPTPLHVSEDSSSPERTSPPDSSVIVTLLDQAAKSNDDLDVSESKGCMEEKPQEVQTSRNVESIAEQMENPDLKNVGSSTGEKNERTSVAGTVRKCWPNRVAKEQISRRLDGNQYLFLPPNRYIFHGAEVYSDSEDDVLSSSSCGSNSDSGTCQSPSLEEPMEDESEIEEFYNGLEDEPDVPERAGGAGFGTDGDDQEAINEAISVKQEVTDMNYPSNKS", "assay": "primary screen, delta tm", "design": "single well (n = 1, as 'the same TSA')", "settings": "10 µM", "units": {"TSA(with NAD+) / Primary screening (TSA) / delta Tm (K)": "K"}}
{"smiles": "CCOc1ccc(/C=C(/C#N)C(=O)c2c[nH]c3cc(F)ccc23)cc1", "TSA(with NAD+) / Primary screening (TSA) / delta Tm (K)": -0.03}
{"smiles": "Cc1ccc(OCCN)cc1", "TSA(with NAD+) / Primary screening (TSA) / delta Tm (K)": 0.15}
{"smiles": "O=C(CCc1nc2ccccc2o1)N1CCN(C(c2ccc(F)cc2)c2ccc(F)cc2)CC1", "TSA(with NAD+) / Primary screening (TSA) / delta Tm (K)": -0.01}
{"smiles": "O=C(NCC1CCCO1)Nc1ccc(NC(=O)c2ccccn2)cc1", "note": "(stereo not drawn)", "TSA(with NAD+) / Primary screening (TSA) / delta Tm (K)": 0.06}
{"smiles": "CN(c1ccccc1)S(=O)(=O)c1cccc(C(=O)Nc2ccccc2)c1", "TSA(with NAD+) / Primary screening (TSA) / delta Tm (K)": -0.01}
{"smiles": "Cc1ccc(N(C)S(=O)(=O)c2cccc(C(=O)Nc3cc(F)ccc3C)c2)cc1", "TSA(with NAD+) / Primary screening (TSA) / delta Tm (K)": -0.01}
{"smiles": "NC(=O)NCCCCC(=O)Nc1cccc(C(F)(F)F)c1", "TSA(with NAD+) / Primary screening (TSA) / delta Tm (K)": 0.08}
{"smiles": "Cc1nc(N2CCC(C(N)=O)CC2)c2c3c(sc2n1)CCCCC3", "TSA(with NAD+) / Primary screening (TSA) / delta Tm (K)": 0.66}
{"smiles": "O=C(NCc1ccccc1O)c1ccc2c(c1)C(=O)c1ccccc1-2", "TSA(with NAD+) / Primary screening (TSA) / delta Tm (K)": -0.03}
{"smiles": "O=C(Nc1cccc(S(=O)(=O)N2CCOCC2)c1)c1cn(-c2ccccc2)nc1-c1ccc(F)cc1", "TSA(with NAD+) / Primary screening (TSA) / delta Tm (K)": 0.39}
{"smiles": "Cc1n[nH]c(=O)c(C(=O)NNC(=O)CC23CC4CC(CC(C4)C2)C3)c1C", "TSA(with NAD+) / Primary screening (TSA) / delta Tm (K)": 0.19}
{"smiles": "Cc1ccc(N(C)S(=O)(=O)c2cccc(C(=O)Nc3ccc4c(c3)C(=O)N(C)C4=O)c2)cc1", "TSA(with NAD+) / Primary screening (TSA) / delta Tm (K)": 0.89}
{"smiles": "Cc1ccc(NC(=O)c2cccc(S(=O)(=O)N(C)c3ccc(C)cc3)c2)cc1", "TSA(with NAD+) / Primary screening (TSA) / delta Tm (K)": 0.29}
{"smiles": "Cc1ccc(C23CC4CC(CC(C(=O)OCC(N)=O)(C4)C2)C3)cc1C", "TSA(with NAD+) / Primary screening (TSA) / delta Tm (K)": -0.16}
{"smiles": "Oc1cccc2c1Cc1c-2nc2ccc(Cl)cc2c1-c1ccccc1Cl", "TSA(with NAD+) / Primary screening (TSA) / delta Tm (K)": 0.52}
{"smiles": "CC12CCC(C/C1=N/N=C1/CC3CCC1(C)C3(C)C)C2(C)C", "TSA(with NAD+) / Primary screening (TSA) / delta Tm (K)": -0.29}
{"smiles": "O=C(Nc1cccc(S(=O)(=O)N2CCOCC2)c1)c1ccccc1Cc1ccccc1", "TSA(with NAD+) / Primary screening (TSA) / delta Tm (K)": -0.09}
{"smiles": "O=c1c2ccncc2ncn1CC(O)c1cccc(Cl)c1", "note": "(stereo not drawn)", "TSA(with NAD+) / Primary screening (TSA) / delta Tm (K)": -0.03}
{"smiles": "O=C(Nc1ccc2c3c(cccc13)CC2)N1CCC(n2cncn2)CC1", "TSA(with NAD+) / Primary screening (TSA) / delta Tm (K)": -0.08}
{"smiles": "O=c1c2ccccc2ncn1CC(O)c1cccc(F)c1", "note": "(stereo not drawn)", "TSA(with NAD+) / Primary screening (TSA) / delta Tm (K)": -0.19}
{"smiles": "CN1C(=O)c2oc3ccccc3c(=O)c2C1c1ccccc1F", "note": "(stereo not drawn)", "TSA(with NAD+) / Primary screening (TSA) / delta Tm (K)": 0.01}
{"smiles": "Cc1ccc(C(=O)OCc2ccc(C(=O)Nc3ccccc3)cc2)cc1", "TSA(with NAD+) / Primary screening (TSA) / delta Tm (K)": -0.18}
{"smiles": "NC(=O)c1cc(NC(=O)CC(c2ccccc2)c2ccccc2)cc(C(N)=O)c1", "TSA(with NAD+) / Primary screening (TSA) / delta Tm (K)": -0.06}
{"smiles": "c1ccc(-c2[nH]c3c(ccc4ccccc43)c2-c2ccccc2)cc1", "TSA(with NAD+) / Primary screening (TSA) / delta Tm (K)": 0.29}
{"smiles": "C=CCOc1ccc(C2C(C(=O)c3ccc(C)o3)=C(O)C(=O)N2CCCN2CCOCC2)cc1", "note": "(stereo not drawn)", "TSA(with NAD+) / Primary screening (TSA) / delta Tm (K)": -0.04}
{"smiles": "Cc1cc(N(C)C)n2nc(C(F)(F)F)c(-c3ccccc3)c2n1", "TSA(with NAD+) / Primary screening (TSA) / delta Tm (K)": -0.05}
{"smiles": "COc1ccnc(C(=O)NCC(C)(C)N2CCC(N(C)C)CC2)c1", "TSA(with NAD+) / Primary screening (TSA) / delta Tm (K)": -0.14}
{"smiles": "Cc1nc(N2CCC(NC(N)=O)CC2)c2c3c(sc2n1)CCCC3", "TSA(with NAD+) / Primary screening (TSA) / delta Tm (K)": -0.03}
{"smiles": "Cc1csc2c(N3CC4CCCN4CC3C)ncnc12", "note": "(stereo not drawn)", "TSA(with NAD+) / Primary screening (TSA) / delta Tm (K)": -0.19}
{"smiles": "Cc1ccc(-c2nn(-c3ccccc3)cc2C(=O)Nc2cccc(S(=O)(=O)N3CCOCC3)c2)cc1", "TSA(with NAD+) / Primary screening (TSA) / delta Tm (K)": 0.26}
{"smiles": "COc1ccc(N(C)S(=O)(=O)c2cccc(C(=O)Nc3ccc4ccccc4c3)c2)cc1", "TSA(with NAD+) / Primary screening (TSA) / delta Tm (K)": 0.65}
{"smiles": "NC(=O)C1CN(c2nc(C3CC3)nc3sc4c(c23)CCCC4)CCO1", "note": "(stereo not drawn)", "TSA(with NAD+) / Primary screening (TSA) / delta Tm (K)": -0.19}
{"smiles": "COc1ccc(NC(=O)c2cccc(S(=O)(=O)N(C)c3ccc(OC)cc3)c2)cc1", "TSA(with NAD+) / Primary screening (TSA) / delta Tm (K)": -0.02}
{"smiles": "COc1ccnc(N2CCN(C(=O)c3ccc(C(N)=O)s3)CC2)n1", "TSA(with NAD+) / Primary screening (TSA) / delta Tm (K)": -0.13}
{"smiles": "O=c1c2ccccc2ncn1CC(O)c1ccccc1Cl", "note": "(stereo not drawn)", "TSA(with NAD+) / Primary screening (TSA) / delta Tm (K)": 0.38}
{"smiles": "CCCCn1ccnc1C(=O)c1cccc(S(=O)(=O)N(C)c2ccccc2)c1", "TSA(with NAD+) / Primary screening (TSA) / delta Tm (K)": -0.08}
{"smiles": "CC1CCc2sc(C(=O)Nc3ccccc3Cc3ccccc3)cc2C1", "note": "(stereo not drawn)", "TSA(with NAD+) / Primary screening (TSA) / delta Tm (K)": -0.13}
{"smiles": "O=C(Nc1cccc(S(=O)(=O)N2CCOCC2)c1)c1cccc(S(=O)(=O)N2CCc3ccccc32)c1", "TSA(with NAD+) / Primary screening (TSA) / delta Tm (K)": 0.41}
{"smiles": "Cc1nc(COc2ccc(C(=O)Nc3ccc(S(=O)(=O)Nc4cccc(F)c4)cc3)cc2)cs1", "TSA(with NAD+) / Primary screening (TSA) / delta Tm (K)": -0.14}
{"smiles": "COc1ccc(N(C)S(=O)(=O)c2cccc(C(=O)Nc3ccc(C)cc3)c2)cc1", "TSA(with NAD+) / Primary screening (TSA) / delta Tm (K)": 0.11}
{"smiles": "O=C(C1=C(O)C(=O)N(CCCN2CCOCC2)C1c1cccc([N+](=O)[O-])c1)c1ccc(F)cc1", "note": "(stereo not drawn)", "TSA(with NAD+) / Primary screening (TSA) / delta Tm (K)": 0.06}
{"smiles": "O=C(Nc1ccc(Oc2ncccn2)cc1)c1ccc(S(=O)(=O)Nc2ccc(F)cc2)cc1", "TSA(with NAD+) / Primary screening (TSA) / delta Tm (K)": 0.06}
